# In paper PMC5540273 (PLoS ONE, 2017):
# Key:
# Conditions in all cases: concentration: 1 μM, replicates: in singlicate; n = 1
# [1] = system: TNNI3K
# [2] = system: T1, TRKA
# T1 construct: gene NTRK1
# [3] = system: TRKB
# [4] = system: T2, TRKC
# T2 construct: gene NTRK3
# [5] = system: TRPM6
# [6] = system: TSSK1B
# [7] = system: TSSK3
# [8] = system: TTK
# [9] = system: TXK
# [10] = system: TYK2(JH1domain-catalytic)
# [11] = system: TYK2(JH2domain-pseudokinase)
# [12] = system: TYRO3
# [13] = system: ULK1
# [14] = system: ULK2
# [15] = system: ULK3
# [16] = system: T3, VEGFR2
# T3 construct: gene KDR
# [17] = system: T4, VPS34
# T4 construct: gene PIK3C3
# [18] = system: VRK2
# [19] = system: WEE1
# [20] = system: WEE2
# 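Further: KINOMEscan kinase panel screen.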
SMILES,%Inh [1],%Inh [2],%Inh [3],%Inh [4],%Inh [5],%Inh [6],%Inh [7],%Inh [8],%Inh [9],%Inh [10],%Inh [11],%Inh [12],%Inh [13],%Inh [14],%Inh [15],%Inh [16],%Inh [17],%Inh [18],%Inh [19],%Inh [20]
COc1ccc(CNC(=O)NC2CCN(c3ccnc(Nc4ccc(F)cc4)n3)CC2)cc1 [GSK1379788],0%,0%,0%,6%,0%,1%,18%,0%,3%,21%,35%,0%,0%,0%,0%,0%,17%,14%,39%,0%
CN1CCN(Cc2cccc(-c3ccc4c(Nc5ccc(Oc6ccccc6)cc5)ccnc4c3)c2)CC1 [GW578342],6%,43%,0%,19%,39%,0%,6%,0%,5%,8%,5%,12%,0%,0%,2%,16%,0%,26%,0%,0%
O=C(Nc1cccc(Oc2ccc3nc(NC(=O)C4CC4)cn3n2)c1)c1ccccc1C(F)(F)F,4%,0%,0%,0%,0%,7%,0%,26%,17%,5%,0%,36%,0%,0%,1%,99.8%,0%,0%,22%,0%
COc1ccc(-c2coc3ccc(-c4nnc(SCc5ccc(OC)c(C(F)(F)F)c5)o4)cc23)cc1,0%,5%,10%,0%,1%,0%,0%,1%,0%,27%,1%,16%,0%,6%,16%,17%,11%,0%,0%,0%
O=C(Nc1ccccc1F)NC1CCN(c2ccnc(Nc3ccc(F)cc3)n2)CC1 [GSK1379800],0%,0%,0%,6%,0%,1%,22%,0%,46%,28%,43%,0%,0%,0%,6%,0%,0%,4%,21%,0%
Cl.Cl.NCC(C(=O)Nc1cc(Br)c(-c2ccnc3[nH]ccc23)s1)c1ccccc1 (centres unmarked) [GSK1269851],12%,19%,28%,31%,7%,21%,4%,0%,0%,22%,18%,0%,23%,0%,15%,0%,0%,0%,0%,22%
Cc1ccc(F)c(C(=O)Nc2cccc(-c3nn4ccccc4c3-c3ccnc(Nc4cccc(F)c4)n3)c2)c1F [GSK361061],37%,33%,0%,0%,36%,10%,19%,39%,52%,0%,0%,86%,100%,0%,11%,42%,7%,0%,22%,11%
c1ccc(-c2n[nH]cc2Nc2ccnc3ccccc23)nc1 [GW694077],0%,74%,26%,21%,15%,12%,28%,64%,0%,92%,96.6%,0%,17%,12%,8%,23%,39%,50%,0%,0%
c1ccc(-c2cnc3nccnn23)cc1 [AH20685],0%,0%,17%,0%,29%,0%,9%,0%,0%,0%,3%,0%,5%,0%,0%,0%,0%,0%,33%,0%
Cc1cccc(Nc2nc(N[C@H]3CCNC3)ncc2C(N)=O)c1.Cl [GSK2197149],0%,93.3%,0%,18%,34%,13%,29%,29%,15%,46%,97.7%,0%,30%,11%,42%,0%,13%,22%,0%,8%
Cl.Cl.NCC(NC(=O)c1cc(-c2ccccc2)c(-c2ccnc3[nH]ccc23)s1)c1ccccc1 (centres unmarked) [GSK1321561],18%,58%,26%,6%,28%,0%,18%,0%,45%,20%,2%,0%,8%,0%,9%,0%,6%,0%,17%,0%
COC(=O)Nc1nc2cc(Oc3ccc(NC(=O)Nc4cc(C(F)(F)F)ccc4F)cn3)ccc2[nH]1.Cl.Cl [GW681170],92.9%,100%,97.4%,97%,29%,0%,16%,43%,0%,14%,12%,0%,0%,0%,13%,55%,8%,22%,7%,0%
COc1cc(Nc2nccc(N3CCC(NC(=O)Nc4cccc(C(C)=O)c4)C3)n2)cc(OC)c1OC (centres unmarked) [GSK1379753],9%,62%,63%,92.3%,41%,6%,9%,21%,0%,45%,19%,0%,18%,0%,78%,0%,0%,0%,6%,0%
C[C@@H](Oc1cc(-n2cnc3cc(-c4ccnc(NCCS(C)(=O)=O)c4)ccc32)sc1C(N)=O)c1ccccc1Cl [GSK907232],31%,91%,39%,30%,0%,11%,9%,0%,28%,12%,0%,4%,25%,0%,14%,28%,60%,0%,43%,25%
Nc1n[nH]c2cnc(-c3ccccc3)cc12 [SB-642124],0%,0%,28%,20%,9%,30%,12%,0%,3%,79%,85%,9%,50%,22%,35%,0%,0%,35%,19%,0%
COc1cc(Nc2nccc(N3CCC(NC(=O)c4cc5ccccc5s4)C3)n2)cc(OC)c1OC (centres unmarked) [GSK1379760],0%,21%,0%,35%,17%,0%,26%,0%,0%,28%,6%,0%,1%,0%,64%,0%,33%,20%,8%,0%
CCc1ccc(-c2ccc3c(c2)-c2c(cnn2C)S(=O)(=O)N3C)cc1,0%,0%,0%,0%,1%,5%,0%,0%,0%,0%,0%,5%,0%,0%,0%,14%,45%,7%,0%,0%

SMILES,%Inh [1],%Inh [2],%Inh [3],%Inh [4],%Inh [5],%Inh [6],%Inh [7],%Inh [8],%Inh [9],%Inh [10],%Inh [11],%Inh [12],%Inh [13],%Inh [14],%Inh [15],%Inh [16],%Inh [17],%Inh [18],%Inh [19],%Inh [20]
Cc1ccc(S(=O)(=O)Nc2ccc(Nc3nccc(Nc4cccc5[nH]ncc45)n3)cc2)cc1 [GSK581271],7%,0%,33%,24%,11%,4%,11%,0%,77%,42%,93.6%,0%,19%,0%,38%,0%,60%,0%,6%,8%
CC(C)c1nc(-c2cccc(NS(=O)(=O)c3c(F)cccc3F)c2F)c(-c2ccnc(Nc3ccc(N4CCOCC4)nc3)n2)s1 [GSK2008607],92.7%,87%,0%,51%,57%,0%,34%,82%,95.2%,94.9%,17%,100%,63%,83%,98.9%,94.5%,0%,0%,0%,0%
O=C(Nc1cccc(-c2nn3ncccc3c2-c2ccnc(Nc3ccccc3)n2)c1)c1c(F)cccc1F [GSK198271],36%,0%,0%,0%,55%,0%,18%,7%,84%,7%,0%,100%,22%,0%,6%,80%,0%,0%,40%,0%
O=C(Nc1cccc(-c2nn3ccccc3c2-c2ccnc(Nc3cccc(F)c3)n2)c1)c1c(F)ccc(F)c1Cl [GSK357952],0%,11%,0%,0%,32%,0%,6%,28%,67%,11%,0%,81%,21%,0%,13%,12%,22%,0%,0%,3%
COC(=O)Nc1nc2ccc(Oc3ccc(NC(=O)Nc4cc(C(F)(F)F)ccc4F)cc3)cc2n1C.Cl [GW692089],72%,100%,84%,96.5%,0%,0%,0%,17%,0%,26%,18%,0%,0%,0%,0%,43%,0%,56%,2%,0%
FC(F)(F)c1ccc(/C=C/c2cncnc2Nc2ccc3[nH]c(Cc4ccccc4)nc3c2)cc1 [GW709199],0%,0%,8%,0%,0%,0%,0%,0%,0%,41%,34%,0%,0%,0%,10%,0%,39%,3%,23%,35%
CCn1c(-c2nonc2N)nc2c(C#CC(C)(C)O)ncc(OCCCCN)c21.O=C(O)C(F)(F)F.O=C(O)C(F)(F)F [GSK507274],9%,0%,19%,1%,0%,80%,99.5%,21%,49%,33%,29%,2%,54%,32%,12%,0%,34%,0%,10%,14%
Oc1cc(Nc2ccnc3cc(I)ccc23)ccc1F [GW552771],2%,0%,23%,26%,26%,6%,13%,0%,94.5%,32%,25%,54%,9%,0%,29%,31%,0%,36%,0%,0%
COc1cccc(-c2ccc3c(NC(=O)C4CC4)n[nH]c3n2)c1 [SB-710903],5%,0%,66%,58%,0%,0%,3%,0%,0%,52%,64%,0%,0%,0%,9%,0%,0%,66%,14%,15%
O=C(O)C(F)(F)F.O=C(O)C(F)(F)F.O=c1[nH]ccc2nc(N[C@@H]3CCCNC3)nc(Nc3ccc(S(=O)(=O)N4CCOCC4)cc3)c12 [GSK2177277],15%,100%,92.5%,98%,19%,95.1%,99.7%,96.8%,35%,99.7%,93.2%,15%,100%,88%,99.9%,74%,91.5%,77%,66%,13%
Cc1ccc(C(=O)N2CC[C@@H](O)C2)cc1-n1c(C)cc(OCc2ccc(F)cc2F)c(Br)c1=O,0%,0%,0%,0%,0%,0%,0%,3%,0%,0%,0%,0%,0%,0%,0%,0%,0%,0%,0%,0%
CN(c1ccc(NC(=O)Nc2cc(C(F)(F)F)ccc2F)cc1)c1ccnc(Nc2ccc(S(N)(=O)=O)cc2)n1 [GW809893],93.3%,100%,97.6%,98.7%,31%,5%,9%,22%,26%,44%,12%,77%,17%,3%,76%,88%,4%,0%,0%,11%
NCCCC(NC(=O)c1cc(Br)c(-c2ccnc3[nH]ccc23)s1)c1ccccc1.O=C(O)C(F)(F)F.O=C(O)C(F)(F)F (centres unmarked) [GSK1287544],0%,53%,11%,17%,16%,17%,1%,21%,18%,75%,6%,0%,54%,0%,13%,3%,28%,0%,2%,4%
CNC(=O)c1ccccc1Nc1nc(Nc2ccc(N3CCOCC3)cc2)ncc1Cl.Cl [GSK1576028],50%,100%,96.6%,97.1%,75%,15%,17%,95%,97.6%,99.9%,99.7%,85%,99.6%,81%,99.8%,90%,0%,21%,99.7%,100%
c1ccc(Oc2ccc(Nc3ccnc4cc(-c5ccc(CNCCN6CCOCC6)o5)ccc34)cc2)nc1 [GW567145],0%,100%,53%,42%,14%,0%,2%,7%,1%,0%,13%,0%,14%,0%,7%,0%,2%,30%,1%,0%
O=c1[nH]cc(-c2ccc(N3CCOCC3)cc2)c2sc(-c3cn[nH]c3)cc12 [GSK2276055],0%,0%,0%,0%,0%,18%,13%,22%,76%,23%,64%,0%,0%,0%,9%,17%,0%,0%,4%,0%
Cn1cc(-c2[nH]c3cc(NC(=O)[C@H](N)C4CCCCC4)cc4c3c2C=NNC4=O)cn1,54%,91.6%,64%,57%,11%,73%,23%,0%,32%,95.1%,87%,73%,68%,98.9%,97.6%,90.7%,80%,0%,65%,98.2%
